# PubChem BioAssay (NCI)
# Compounds without any hit were thinned out: in the full panel of roughly 83,000, 20% have a hit.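 Interpretation: 100, growth as untreated; towards 0, rising growth inhibition; 0, no net growth; 0 to -100, cell death. Compounds scoring below 10 were considered active.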 A number with no mark means an inactive call. Activity calls are given as the source filed them.
# How the values were obtained:
# Test in all cases: NCI-60 one-dose screen, 48 h (100 = growth as untreated, 0 = no growth, -100 = all killed)
# Conditions in all cases: 10 µM unless noted
# BT-549 breast = system: BT-549 breast
# MDA-MB-435 melanoma = system: MDA-MB-435 melanoma
# SW-620 colon = system: SW-620 colon
# MCF7 breast = system: MCF7 breast
# HCT-116 colon = system: HCT-116 colon
# HCC-2998 colon = system: HCC-2998 colon
# KM12 colon = system: KM12 colon
SMILES,growth (BT-549 breast),growth (MDA-MB-435 melanoma),growth (SW-620 colon),growth (MCF7 breast),growth (HCT-116 colon),growth (HCC-2998 colon),growth (KM12 colon)
O=C(Nc1nc(-c2ccccc2Cl)cs1)c1cc(-c2ccc(Br)cc2)nc2ccccc12,70.9%,64.5%,57%,29.4%,43.6%,63.9%,59%
COc1ccc(-c2[nH]c3ccccc3c2C=C(C#N)C#N)cc1,45.9%,-34.6% (active),20.5%,11.4%,4.01% (active),-39.2% (active),3.41% (active)
O=c1cc(/C=N\Nc2nc(-c3ccc(Cl)cc3Cl)cs2)c2cc(Cl)ccc2o1,96.7%,105%,104%,78.2%,80%,105%,94.3%
C=CCn1c(CN2CCN(c3cc4c(cc3F)c(=O)c(C(=O)O)cn4C3CC3)CC2)n[nH]c1=S,105%,102%,105%,95.7%,105%,107%,99.4%
CSc1nc(-c2ccc(F)cc2)c(C#N)c(N2CCOCC2)n1,95.3%,105%,97.5%,90.4%,96.6%,101%,101%
COc1ccccc1Nc1nnc(-c2ccc(Cl)cc2)o1,56.9%,-5.9% (active),20.9%,17.1%,34.1%,82%,23.9%
COc1ccccc1C(=O)/C=C/c1cc2cccc(OC)c2[nH]c1=O,-3.55% (active),6.42% (active),-6.28% (active),13.4%,-15% (active),-84.7% (active),-49.1% (active)
COc1cc(-c2csc(NC(=O)Nc3cc(Cl)cc(Cl)c3)n2)cc(OC)c1OC,11.5%,27.1%,-26.4% (active),8.04% (active),-28.9% (active),70.8%,18.5%
Cc1c(Cl)cccc1NC(=O)c1sc2nc3c(cc2c1N)CN(Cc1ccccc1)CC3,61.9%,-4.11% (active),16.8%,16.1%,39.3%,82.9%,30.8%
